Experimental data as given in article PMC8384837, “Expanding the binding specificity for RNA recognition by a PUF domain”.

Key:
Assay in all cases: yeast three-hybrid, YBZ-1, SC-Leu-His + 0.5 mM 3-AT, 4 days
Details in all cases: tags: N-Gal4 AD-HA kept; label: inside an RPR1-promoter hybrid RNA with tandem MS2 sites; ssRNA
[1] = molecular target: PUM1 PUF domain R2-RKA (Homo sapiens, UniProt Q14671 828-1176, N899R;Y900K;Q903A)
Summary of the method: (§1)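 Repeat regions from input (SC-Leu) and selection (SC-Leu-His + 0.5 mM 3-AT) plates were PCR-amplified and Illumina-sequenced after four days of growth. The cells were strain YBZ-1 with a LexA–MS2 coat fusion and a HIS3 reporter, co-expressing Pumilio-1 PUF domain libraries and matching RNA elements from a centromeric plasmid. The interaction score is the log change in variant frequency from input to selection, taken in log2 with a pseudocount of 1 for absent variants.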

[2] = molecular target: PUM1 PUF domain R3-FRP (Homo sapiens, UniProt Q14671 828-1176, C935F;Q939P)
Summary of the method: as §1

[3] = molecular target: PUM1 PUF domain R1-GGE (Homo sapiens, UniProt Q14671 828-1176, S863G;R864G;Q867E)
Summary of the method: as §1

[4] = molecular target: T1, PUM1 PUF domain R6-RWV (Homo sapiens, UniProt Q14671 828-1176, N1043R;Y1044W;Q1047V)
T1 sequence: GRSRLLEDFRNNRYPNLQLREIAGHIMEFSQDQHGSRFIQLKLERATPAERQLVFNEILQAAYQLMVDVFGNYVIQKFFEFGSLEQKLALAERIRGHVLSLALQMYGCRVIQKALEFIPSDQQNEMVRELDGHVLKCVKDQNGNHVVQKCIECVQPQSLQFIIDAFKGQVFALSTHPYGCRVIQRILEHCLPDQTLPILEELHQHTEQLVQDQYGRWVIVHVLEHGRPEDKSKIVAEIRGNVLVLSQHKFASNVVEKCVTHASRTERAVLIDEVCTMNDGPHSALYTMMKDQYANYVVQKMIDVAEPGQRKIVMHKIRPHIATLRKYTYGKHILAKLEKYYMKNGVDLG
Summary of the method: as §1

[5] = molecular target: PUM1 PUF domain R7-LTC (Homo sapiens, UniProt Q14671 828-1176, S1079L;N1080T;E1083C)
Summary of the method: as §1

[6] = molecular target: PUM1 PUF domain R7-RPQ (Homo sapiens, UniProt Q14671 828-1176, S1079R;N1080P;E1083Q)
Summary of the method: as §1

[7] = molecular target: PUM1 PUF domain R4-GNS (Homo sapiens, UniProt Q14671 828-1176, N971G;H972N;Q975S)
Summary of the method: as §1

[8] = molecular target: PUM1 PUF domain R5-MHM (Homo sapiens, UniProt Q14671 828-1176, C1007M;R1008H;Q1011M)
Summary of the method: as §1

[9] = molecular target: PUM1 PUF domain R7-KYW (Homo sapiens, UniProt Q14671 828-1176, S1079K;N1080Y;E1083W)
Summary of the method: as §1

[10] = molecular target: PUM1 PUF domain R8-KRL (Homo sapiens, UniProt Q14671 828-1176, N1122K;Y1123R;Q1126L)
Summary of the method: as §1

[11] = molecular target: PUM1 PUF domain R8-QWR (Homo sapiens, UniProt Q14671 828-1176, N1122Q;Y1123W;Q1126R)
Summary of the method: as §1

[12] = molecular target: PUM1 PUF domain R8-RWN (Homo sapiens, UniProt Q14671 828-1176, N1122R;Y1123W;Q1126N)
Summary of the method: as §1

[13] = molecular target: PUM1 PUF domain R4-EPG (Homo sapiens, UniProt Q14671 828-1176, N971E;H972P;Q975G)
Summary of the method: as §1

[14] = molecular target: PUM1 PUF domain R5-RYW (Homo sapiens, UniProt Q14671 828-1176, C1007R;R1008Y;Q1011W)
Summary of the method: as §1

[15] = molecular target: PUM1 PUF domain R5-NCR (Homo sapiens, UniProt Q14671 828-1176, C1007N;R1008C;Q1011R)
Summary of the method: as §1

[16] = molecular target: PUM1 PUF domain R4-NRM (Homo sapiens, UniProt Q14671 828-1176, H972R;Q975M)
Summary of the method: as §1

[17] = molecular target: PUM1 PUF domain R4-RHA (Homo sapiens, UniProt Q14671 828-1176, N971R;Q975A)
Summary of the method: as §1

[18] = molecular target: PUM1 PUF domain R5-DQQ (Homo sapiens, UniProt Q14671 828-1176, C1007D;R1008Q)
Summary of the method: as §1

[19] = molecular target: PUM1 PUF domain R4-VRG (Homo sapiens, UniProt Q14671 828-1176, N971V;H972R;Q975G)
Summary of the method: as §1

[20] = molecular target: PUM1 PUF domain R3-RSH (Homo sapiens, UniProt Q14671 828-1176, C935R;R936S;Q939H)
Summary of the method: as §1

GGCUAGAACUAGUGGAUCCCCCGGCGCCCGGCGGCUCGAGCCCGGGUAAGUGUAAAGAGUCUGCAUGCCGCCGGGCGCCAUGCCUGCAGGUCGACUCUAGAAAACAUG
binding signal [1]: 7.14 log2 enrichment (interaction score)

GGCUAGAACUAGUGGAUCCCCCGGCGCCCGGCGGCUCGAGCCCGGGUAAGUGUAAGUAGUCUGCAUGCCGCCGGGCGCCAUGCCUGCAGGUCGACUCUAGAAAACAUG
binding signal [2]: 2.47 log2 enrichment (interaction score)

GGCUAGAACUAGUGGAUCCCCCGGCGCCCGGCGGCUCGAGCCCGGGUAAGUGUAAAUGGUCUGCAUGCCGCCGGGCGCCAUGCCUGCAGGUCGACUCUAGAAAACAUG
binding signal [3]: 2.22 log2 enrichment (interaction score)

GGCUAGAACUAGUGGAUCCCCCGGCGCCCGGCGGCUCGAGCCCGGGUAAGUGAAAAUAGUCUGCAUGCCGCCGGGCGCCAUGCCUGCAGGUCGACUCUAGAAAACAUG
binding signal [4]: 2.99 log2 enrichment (interaction score)

GGCUAGAACUAGUGGAUCCCCCGGCGCCCGGCGGCUCGAGCCCGGGUAAGUUUAAAUAGUCUGCAUGCCGCCGGGCGCCAUGCCUGCAGGUCGACUCUAGAAAACAUG
binding signal [5]: 3.36 log2 enrichment (interaction score) | binding signal [6]: 5.16 log2 enrichment (interaction score)

GGCUAGAACUAGUGGAUCCCCCGGCGCCCGGCGGCUCGAGCCCGGGUAAGUGUACAUAGUCUGCAUGCCGCCGGGCGCCAUGCCUGCAGGUCGACUCUAGAAAACAUG
binding signal [7]: 2.01 log2 enrichment (interaction score)

GGCUAGAACUAGUGGAUCCCCCGGCGCCCGGCGGCUCGAGCCCGGGUAAGUGUGAAUAGUCUGCAUGCCGCCGGGCGCCAUGCCUGCAGGUCGACUCUAGAAAACAUG
binding signal [8]: 2.99 log2 enrichment (interaction score)

GGCUAGAACUAGUGGAUCCCCCGGCGCCCGGCGGCUCGAGCCCGGGUAAGUCUAAAUAGUCUGCAUGCCGCCGGGCGCCAUGCCUGCAGGUCGACUCUAGAAAACAUG
binding signal [9]: 3.27 log2 enrichment (interaction score) | binding signal [6]: 2.7 log2 enrichment (interaction score)

GGCUAGAACUAGUGGAUCCCCCGGCGCCCGGCGGCUCGAGCCCGGGUAAGCGUAAAUAGUCUGCAUGCCGCCGGGCGCCAUGCCUGCAGGUCGACUCUAGAAAACAUG
binding signal [10]: 3.37 log2 enrichment (interaction score) | binding signal [11]: 5.32 log2 enrichment (interaction score) | binding signal [12]: 0.65 log2 enrichment (interaction score)

GGCUAGAACUAGUGGAUCCCCCGGCGCCCGGCGGCUCGAGCCCGGGUAAGUGUAUAUAGUCUGCAUGCCGCCGGGCGCCAUGCCUGCAGGUCGACUCUAGAAAACAUG
binding signal [13]: 2.97 log2 enrichment (interaction score) | binding signal [7]: 4.46 log2 enrichment (interaction score)

GGCUAGAACUAGUGGAUCCCCCGGCGCCCGGCGGCUCGAGCCCGGGUAAGUGUUAAUAGUCUGCAUGCCGCCGGGCGCCAUGCCUGCAGGUCGACUCUAGAAAACAUG
binding signal [14]: 3.92 log2 enrichment (interaction score) | binding signal [15]: 4.23 log2 enrichment (interaction score)

GGCUAGAACUAGUGGAUCCCCCGGCGCCCGGCGGCUCGAGCCCGGGUAAGUGUAAAUAGUCUGCAUGCCGCCGGGCGCCAUGCCUGCAGGUCGACUCUAGAAAACAUG
binding signal [10]: 1.26 log2 enrichment (interaction score) | binding signal [16]: 3.21 log2 enrichment (interaction score) | binding signal [11]: 4.74 log2 enrichment (interaction score) | binding signal [17]: 3.02 log2 enrichment (interaction score) | binding signal [14]: 2.33 log2 enrichment (interaction score) | binding signal [18]: 2.81 log2 enrichment (interaction score) | binding signal [12]: 4.57 log2 enrichment (interaction score) | binding signal [13]: 1.2 log2 enrichment (interaction score) | binding signal [7]: 2.34 log2 enrichment (interaction score) | binding signal [19]: 4.34 log2 enrichment (interaction score) | binding signal [4]: 5.13 log2 enrichment (interaction score)

GGCUAGAACUAGUGGAUCCCCCGGCGCCCGGCGGCUCGAGCCCGGGUAAGUGUCAAUAGUCUGCAUGCCGCCGGGCGCCAUGCCUGCAGGUCGACUCUAGAAAACAUG
binding signal [18]: 5.11 log2 enrichment (interaction score) | binding signal [15]: 1.7 log2 enrichment (interaction score)

GGCUAGAACUAGUGGAUCCCCCGGCGCCCGGCGGCUCGAGCCCGGGUAAGUGUAAUUAGUCUGCAUGCCGCCGGGCGCCAUGCCUGCAGGUCGACUCUAGAAAACAUG
binding signal [20]: 3.41 log2 enrichment (interaction score)
